In general, AC50 refers to the concentration at which the activity in the assay is half-maximal.

Values joined by “and” are separate entries in the source; they are usually repeats but may differ in a detail not shown here. Equal values may be shown once. Records with an inconclusive call do not appear. Active and inactive are the calls of the source. The calls were made as follows, unless noted: active = hit-call score of the fitted dose curve at least 0.9, where 1 is the maximum; inactive = score below 0.9.

For assay [1], the target named is Glucocorticoid receptor (Homo sapiens) (UniProt P04150). Kind of assay: ATG_GR_TRANS: Attagene TRANS-FACTORIAL HepG2 Assay for human Glucocorticoid Receptor (GR) (AID 2282978; active = hit-call score of the fitted dose curve at least 0.9, where 1 is the maximum;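 also: activators score as hits since higher reporter transcript over DMSO is fitted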). Particulars: HepG2 Attagene TRANS GR reporter, mRNA transcription. In a few lines: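 HepG2 transient transfection, multiple reporter units, GAL4-UAS under NR-GAL4 chimera control. 24 h treatment. Reporter mRNA by RT-PCR/CE fluorescence, DMSO as negative control.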

The target in assay [2] is Bile acid receptor (Homo sapiens) (UniProt Q96RI1). Kind of assay: ATG_FXR_TRANS: Attagene TRANS-FACTORIAL HepG2 Assay for Farnesoid X Receptor (FXR) (AID 2282979; active = hit-call score of the fitted dose curve at least 0.9, where 1 is the maximum;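 also: hits raise reporter mRNA above DMSO so AC50 marks FXR activation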). Particulars: HepG2 Attagene TRANS FXR-GAL4 reporter transcription. The method, boiled down: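 HepG2 cells were transiently transfected with GAL4-UAS reporters driven by chimeric NR-Gal4 proteins and dosed for 24 h. Reporter mRNA was quantified by RT-PCR, fluorescent labelling, HpaI digestion and capillary electrophoresis, with gain of signal scored versus DMSO.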

The target of assay [3] is Oxysterols receptor LXR-alpha (Homo sapiens) (UniProt Q13133). Kind of assay: ATG_LXRa_TRANS: Attagene TRANS-FACTORIAL HepG2 Assay for human Liver X Receptor alpha (LXRa) (AID 2282980; active = hit-call score of the fitted dose curve at least 0.9, where 1 is the maximum). Particulars: HepG2 Attagene TRANS reporter, LXRa transactivation. The method, boiled down: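 HepG2 cells transiently transfected with GAL4-UAS reporter units for chimeric NR-Gal4 proteins, exposed to chemicals for 24 h. Reporter mRNA quantified by RT-PCR and capillary electrophoresis; gain of signal fitted relative to DMSO.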

The target in assay [4] is Oxysterols receptor LXR-beta (Homo sapiens) (UniProt P55055). Kind of assay: ATG_LXRb_TRANS: Attagene TRANS-FACTORIAL HepG2 Assay for human Liver X Receptor beta (LXRb) (AID 2282981; active = hit-call score of the fitted dose curve at least 0.9, where 1 is the maximum). Particulars: HepG2 Attagene TRANS GAL4-LXRb reporter, mRNA. In a few lines: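 HepG2 cells transiently transfected with multiple reporter transcription units carrying chimeric NR-Gal4 proteins acting on GAL4-UAS reporters; compound exposure 24 h. Reporter mRNA quantified by RT-PCR, 6-FAM labelling, HpaI digestion and capillary electrophoresis; gain of signal versus DMSO.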

Assay [5] addresses Hepatocyte nuclear factor 4-alpha (Homo sapiens) (UniProt P41235). As to the kind of experiment: ATG_HNF4a_TRANS: Attagene TRANS-FACTORIAL HepG2 Assay for human Hepatocyte Nuclear Factor 4 alpha (HNF4a) (AID 2282982; active = hit-call score of the fitted dose curve at least 0.9, where 1 is the maximum). The note with it: HepG2 HNF4a transactivation reporter, mRNA readout. In a few lines: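 HepG2 cells transiently transfected with multiplexed GAL4-UAS reporter units responsive to chimeric NR-GAL4 proteins; compound exposure 24 h. Reporter mRNA quantified by RT-PCR, 6-FAM labelling, HpaI digestion and capillary electrophoresis; gain of signal versus DMSO baseline.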

Assay [6] can be described thus: ATG_M_06_TRANS: Attagene TRANS-FACTORIAL HepG2 Assay for M06 Transcription Factor (Internal Marker) (AID 2282983; active = hit-call score of the fitted dose curve at least 0.9, where 1 is the maximum;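 also: reporter transcript level by RT-PCR then capillary electrophoresis fluorescence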). The note with it: HepG2 Attagene TRANS M06 internal marker reporter. In a few lines:
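HepG2 cells transiently transfected with GAL4-UAS multiple reporter units, dosed 24 h. Reporter RNA reverse-transcribed, PCR-amplified, 6-FAM-labeled, HpaI-digested and quantified by capillary electrophoresis; this internal-marker signal fitted upward relative to DMSO.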

Assay [7] has as its target Nuclear receptor subfamily 4 group A member 2 (Homo sapiens) (UniProt P43354). Kind of assay: ATG_NURR1_TRANS: Attagene TRANS-FACTORIAL HepG2 Assay for human Nuclear Receptor Related Protein 1 (NURR1) (AID 2282985; active = hit-call score of the fitted dose curve at least 0.9, where 1 is the maximum). The note with it: HepG2 Attagene TRANS reporter, mRNA readout. The method, boiled down:
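HepG2 cells transiently transfected with GAL4-UAS reporter units and chimeric NR-Gal4 constructs; chemical exposure 24 h. Reporter mRNA quantified by RT-PCR, fluorescent labelling and capillary electrophoresis; gain of signal fitted relative to DMSO baseline.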

Assay [8] deals with Transcriptional activator Myb (Homo sapiens) (UniProt P10242). Kind of assay: ATG_Myb_CIS: Attagene CIS-FACTORIAL HepG2 Assay for human Myeloblastosis (Myb) Proto-Oncogene Transcription Factor (AID 2282986). The note with it: HepG2 Attagene CIS-FACTORIAL Myb reporter transcription; actives raise or lower the signal. In a few lines: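 Multiplexed cis-reporter system in HepG2: transient transfection, 24 h treatment, mRNA readout by RT-PCR and capillary electrophoresis. Both increases and decreases are scored versus DMSO negative control.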

For assay [9], the target named is Nuclear respiratory factor 1 (Homo sapiens) (UniProt Q16656). Kind of assay: ATG_NRF1_CIS: Attagene CIS-FACTORIAL HepG2 Assay for human Nuclear Respiratory Factor 1 (NRF1) Orphan Gene (AID 2282987). The note with it: HepG2 NRF1 cis-element reporter, Attagene multiplex; actives raise or lower the signal. The method, boiled down:
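Endogenous factor activity was captured via cis-element-driven reporter transcripts in HepG2 cells. Following 24 h chemical treatment, transcripts were quantified by RT-PCR and capillary electrophoresis.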

A short description of assay [10]: ATG_NFI_CIS: Attagene CIS-FACTORIAL HepG2 Assay for human Nuclear Factor I (NFI) (AID 2282989). The note with it: HepG2 cis-regulatory reporter, NFI response element transcription; actives raise or lower the signal. In a few lines:
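After transient transfection of HepG2 with cis-promoter reporter constructs and 24 h dosing, RNA is reverse-transcribed, amplified, 6-FAM end-labelled and HpaI-digested before capillary analysis. Bidirectional curve fitting against DMSO.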

Assay [11] has as its target Myc proto-oncogene protein (Homo sapiens) (UniProt P01106). As to the kind of experiment: ATG_Myc_CIS: Attagene CIS-FACTORIAL HepG2 Assay for human Myelocytomatosis (Myc) Proto-Oncogene Transcription Factor (AID 2282990). Particulars: HepG2, Attagene cis-reporter transcription factor activity; actives raise or lower the signal. In a few lines: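 HepG2 cells transiently transfected with multiple cis-promoter-driven reporter transcription units, so endogenous TF activity is read. After 24 h compound exposure, reporter mRNA was quantified by RT-PCR, 6-FAM labelling, HpaI digestion and capillary electrophoresis; bidirectional fit versus DMSO.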

Assay [12] in a line: ATG_NF_kB_CIS: Attagene CIS-FACTORIAL HepG2 Assay for human Nuclear Factor Kappa B (NF-kB) (AID 2282991). The note with it: HepG2 Attagene cis-factorial NF-kB reporter mRNA; actives raise or lower the signal. In a few lines:
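After 24 h compound incubation, transfected HepG2 cells yield total RNA; reporter cDNA is PCR-amplified, end-labelled with 6-FAM, HpaI-digested and analysed on a genetic analyser. Endogenous factor activity, DMSO-referenced bidirectional fit.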

A short description of assay [13]: ATG_NRF2_ARE_CIS: Attagene CIS-FACTORIAL HepG2 Assay for human Nuclear Factor Erythroid 2 Related Factor 2 (NFR2) response to Antioxidant Response Elements (ARE) (AID 2282992). Particulars: HepG2 Attagene ARE/NRF2 reporter, transcription factor activity; actives raise or lower the signal. The method, boiled down: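 Cis-factorial assay: transfected HepG2 reporter library, 24 h dosing, mRNA readout via RT-PCR/CE; DMSO-referenced bidirectional analysis.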

Assay [14] is described as follows: ATG_Oct_MLP_CIS: Attagene CIS-FACTORIAL HepG2 Assay for human Octamer-Binding Transcription Factor (Oct) (AID 2282993). The note with it: HepG2 Attagene cis-factorial Oct reporter, mRNA; actives raise or lower the signal. The method, boiled down: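 Cells of the HepG2 line express promoter-controlled reporter sequences whose mRNA levels, after 24 h treatment, are measured by RT-PCR and capillary electrophoresis. Increases and decreases are scored relative to DMSO.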

Assay [15] is described as follows: BSK_3C_TissueFactor: BioMAP Diversity Plus: 3C Assay for Tissue Factor Biomarker Activity (AID 2282997). The note with it: BioMAP 3C HUVEC, tissue factor biomarker readout; actives raise or lower the signal. The method, boiled down:
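HUVEC were treated 24 h, then surface tissue factor measured by ELISA and fitted bidirectionally against DMSO. Parallel SRB total-protein staining assessed overt cytotoxicity at the same time point.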

Assay [16] is described as follows: BSK_3C_uPAR: BioMAP Diversity Plus: 3C Assay for Urokinase-type plasminogen activator receptor (uPAR) Biomarker Activity (AID 2282998). Particulars: BioMAP 3C HUVEC, uPAR biomarker ELISA; actives raise or lower the signal. In a few lines:
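Endothelial primary cells of human umbilical vein origin received test chemical; 24 h later uPAR was assayed by ELISA. Fitting was bidirectional, DMSO as negative control.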
For orientation: ELISA stands for enzyme-linked immunosorbent assay.

The nature of assay [17]: ATG_M_32_TRANS: Attagene TRANS-FACTORIAL HepG2 Assay for M32 Transcription Factor (Internal Marker) (AID 2282984; active = hit-call score of the fitted dose curve at least 0.9, where 1 is the maximum;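 also: transcript level of a background control reporter unit measured by RT-PCR and capillary electrophoresis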). Particulars: HepG2 Attagene TRANS M32 internal marker reporter. In a few lines: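 HepG2 cells transiently transfected with multiple GAL4-UAS reporter transcription units, dosed for 24 hours; reporter mRNA quantified by RT-PCR, 6-FAM primer extension, HpaI digestion and capillary electrophoresis. Gain-of-signal fitted versus DMSO baseline; internal background-control marker.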

The target in assay [18] is Cellular tumor antigen p53 (Homo sapiens) (UniProt P04637). As to the kind of experiment: ATG_p53_CIS: Attagene CIS-FACTORIAL HepG2 Assay for human p53 Transcription Factor (AID 2282994). The note with it: HepG2 p53 cis-element reporter, Attagene mRNA; actives raise or lower the signal. The method, boiled down: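 Using HepG2 hepatoma cells carrying cis-acting multiplexed reporters, mRNA induction is detected after a 24 h exposure. Gain- and loss-of-signal responses are fitted relative to DMSO-treated cells.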
Sequence of Cellular tumor antigen p53 (Homo sapiens) (P04637 whole entry, looked up): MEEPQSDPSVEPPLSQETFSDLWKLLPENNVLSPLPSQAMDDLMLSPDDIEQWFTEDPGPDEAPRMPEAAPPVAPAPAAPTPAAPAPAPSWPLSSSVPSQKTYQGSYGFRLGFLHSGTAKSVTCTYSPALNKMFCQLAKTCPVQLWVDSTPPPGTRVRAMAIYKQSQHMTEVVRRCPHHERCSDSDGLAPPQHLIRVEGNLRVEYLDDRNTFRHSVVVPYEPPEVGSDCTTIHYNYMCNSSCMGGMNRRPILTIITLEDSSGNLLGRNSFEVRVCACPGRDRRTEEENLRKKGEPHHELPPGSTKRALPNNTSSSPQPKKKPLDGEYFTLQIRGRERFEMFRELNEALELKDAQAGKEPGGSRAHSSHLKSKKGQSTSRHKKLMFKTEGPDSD

Sequence of Oxysterols receptor LXR-alpha (Homo sapiens) (Q13133 whole entry, looked up, the tested form may be a part): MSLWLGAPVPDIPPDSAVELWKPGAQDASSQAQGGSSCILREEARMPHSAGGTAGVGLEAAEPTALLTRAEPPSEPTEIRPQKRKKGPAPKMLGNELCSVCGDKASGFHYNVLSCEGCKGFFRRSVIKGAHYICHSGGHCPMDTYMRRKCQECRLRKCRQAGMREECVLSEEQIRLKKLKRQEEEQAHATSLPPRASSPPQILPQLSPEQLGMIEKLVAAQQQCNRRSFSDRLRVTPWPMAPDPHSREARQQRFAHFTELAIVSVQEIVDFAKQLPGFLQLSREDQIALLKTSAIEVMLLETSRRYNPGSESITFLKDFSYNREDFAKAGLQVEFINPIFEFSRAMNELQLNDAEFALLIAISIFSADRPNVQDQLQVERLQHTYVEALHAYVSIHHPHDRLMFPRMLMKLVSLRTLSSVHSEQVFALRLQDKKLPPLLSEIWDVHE
Sequence of Myc proto-oncogene protein (Homo sapiens) (P01106 whole entry, looked up): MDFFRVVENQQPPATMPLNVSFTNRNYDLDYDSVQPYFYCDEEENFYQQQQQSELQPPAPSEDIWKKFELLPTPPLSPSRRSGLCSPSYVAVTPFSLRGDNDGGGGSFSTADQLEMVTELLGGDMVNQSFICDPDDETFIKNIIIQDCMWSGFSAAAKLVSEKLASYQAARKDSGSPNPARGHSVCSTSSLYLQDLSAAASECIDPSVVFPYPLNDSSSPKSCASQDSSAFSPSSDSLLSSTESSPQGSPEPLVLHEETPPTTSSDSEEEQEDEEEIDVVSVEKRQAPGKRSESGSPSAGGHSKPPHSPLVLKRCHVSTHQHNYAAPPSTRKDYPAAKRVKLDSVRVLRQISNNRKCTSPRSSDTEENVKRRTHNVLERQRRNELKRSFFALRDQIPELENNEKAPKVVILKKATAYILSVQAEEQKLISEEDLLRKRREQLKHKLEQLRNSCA
Sequence of Glucocorticoid receptor (Homo sapiens) (P04150 whole entry, looked up, the tested form may be a part): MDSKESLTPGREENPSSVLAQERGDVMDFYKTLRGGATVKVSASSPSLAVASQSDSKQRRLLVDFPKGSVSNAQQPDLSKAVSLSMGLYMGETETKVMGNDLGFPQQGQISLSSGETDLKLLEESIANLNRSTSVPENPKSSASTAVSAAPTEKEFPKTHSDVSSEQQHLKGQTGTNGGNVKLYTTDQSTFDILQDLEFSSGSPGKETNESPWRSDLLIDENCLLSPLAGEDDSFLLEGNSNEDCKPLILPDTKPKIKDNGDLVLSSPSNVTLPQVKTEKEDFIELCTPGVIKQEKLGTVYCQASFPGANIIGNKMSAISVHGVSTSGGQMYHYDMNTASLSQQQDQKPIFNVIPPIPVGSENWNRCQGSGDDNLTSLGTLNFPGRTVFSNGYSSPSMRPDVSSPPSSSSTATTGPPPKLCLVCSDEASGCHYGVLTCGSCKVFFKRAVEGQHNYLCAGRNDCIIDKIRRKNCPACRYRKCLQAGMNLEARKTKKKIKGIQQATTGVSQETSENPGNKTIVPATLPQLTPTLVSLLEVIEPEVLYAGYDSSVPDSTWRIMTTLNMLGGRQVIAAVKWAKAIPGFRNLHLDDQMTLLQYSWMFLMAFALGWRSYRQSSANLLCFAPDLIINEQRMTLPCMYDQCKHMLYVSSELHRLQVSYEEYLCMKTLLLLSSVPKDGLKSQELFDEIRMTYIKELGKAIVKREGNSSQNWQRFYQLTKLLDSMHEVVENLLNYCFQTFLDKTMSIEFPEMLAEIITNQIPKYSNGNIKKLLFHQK
Sequence of Nuclear respiratory factor 1 (Homo sapiens) (Q16656 whole entry, looked up): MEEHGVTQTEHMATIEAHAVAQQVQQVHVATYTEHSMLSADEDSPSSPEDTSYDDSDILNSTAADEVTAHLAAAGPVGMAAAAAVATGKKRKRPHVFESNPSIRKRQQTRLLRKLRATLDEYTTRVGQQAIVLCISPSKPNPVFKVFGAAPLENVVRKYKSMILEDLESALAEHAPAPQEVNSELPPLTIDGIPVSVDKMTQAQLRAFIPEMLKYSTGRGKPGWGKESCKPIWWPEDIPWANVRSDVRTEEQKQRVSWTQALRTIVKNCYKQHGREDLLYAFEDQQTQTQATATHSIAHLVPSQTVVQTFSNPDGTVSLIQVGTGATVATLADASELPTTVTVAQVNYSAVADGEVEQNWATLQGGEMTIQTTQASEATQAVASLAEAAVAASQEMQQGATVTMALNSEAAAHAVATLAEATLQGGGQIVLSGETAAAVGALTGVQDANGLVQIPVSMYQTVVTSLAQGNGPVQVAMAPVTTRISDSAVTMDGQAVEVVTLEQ
Sequence of Hepatocyte nuclear factor 4-alpha (Homo sapiens) (P41235 whole entry, looked up, the tested form may be a part): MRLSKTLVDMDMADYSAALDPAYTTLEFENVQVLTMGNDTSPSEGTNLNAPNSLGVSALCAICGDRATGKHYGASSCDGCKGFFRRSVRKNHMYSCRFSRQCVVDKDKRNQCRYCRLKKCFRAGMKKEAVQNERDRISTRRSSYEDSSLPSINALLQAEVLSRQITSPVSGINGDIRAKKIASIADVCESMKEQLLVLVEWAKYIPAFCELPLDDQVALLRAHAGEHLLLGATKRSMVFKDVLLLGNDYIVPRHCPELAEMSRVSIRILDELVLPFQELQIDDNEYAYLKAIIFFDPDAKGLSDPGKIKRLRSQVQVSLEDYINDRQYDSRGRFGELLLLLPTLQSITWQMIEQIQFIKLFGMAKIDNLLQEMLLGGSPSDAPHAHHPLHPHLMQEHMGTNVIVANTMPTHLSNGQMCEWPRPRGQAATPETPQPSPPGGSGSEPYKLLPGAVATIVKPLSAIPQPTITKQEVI
Sequence of Oxysterols receptor LXR-beta (Homo sapiens) (P55055 whole entry, looked up, the tested form may be a part): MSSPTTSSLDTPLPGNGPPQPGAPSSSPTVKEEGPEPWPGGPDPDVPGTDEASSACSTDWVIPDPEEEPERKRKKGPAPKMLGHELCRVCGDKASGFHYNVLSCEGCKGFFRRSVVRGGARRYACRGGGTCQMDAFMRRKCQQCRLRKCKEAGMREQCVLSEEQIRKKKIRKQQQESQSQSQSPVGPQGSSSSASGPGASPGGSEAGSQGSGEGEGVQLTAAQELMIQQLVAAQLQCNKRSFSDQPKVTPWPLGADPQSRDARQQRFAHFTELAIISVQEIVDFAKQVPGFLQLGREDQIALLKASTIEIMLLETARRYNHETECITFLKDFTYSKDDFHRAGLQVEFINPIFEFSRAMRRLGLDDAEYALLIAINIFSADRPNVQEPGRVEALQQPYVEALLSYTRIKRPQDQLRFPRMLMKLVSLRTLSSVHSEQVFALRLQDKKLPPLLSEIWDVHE
Sequence of Bile acid receptor (Homo sapiens) (Q96RI1 whole entry, looked up, the tested form may be a part): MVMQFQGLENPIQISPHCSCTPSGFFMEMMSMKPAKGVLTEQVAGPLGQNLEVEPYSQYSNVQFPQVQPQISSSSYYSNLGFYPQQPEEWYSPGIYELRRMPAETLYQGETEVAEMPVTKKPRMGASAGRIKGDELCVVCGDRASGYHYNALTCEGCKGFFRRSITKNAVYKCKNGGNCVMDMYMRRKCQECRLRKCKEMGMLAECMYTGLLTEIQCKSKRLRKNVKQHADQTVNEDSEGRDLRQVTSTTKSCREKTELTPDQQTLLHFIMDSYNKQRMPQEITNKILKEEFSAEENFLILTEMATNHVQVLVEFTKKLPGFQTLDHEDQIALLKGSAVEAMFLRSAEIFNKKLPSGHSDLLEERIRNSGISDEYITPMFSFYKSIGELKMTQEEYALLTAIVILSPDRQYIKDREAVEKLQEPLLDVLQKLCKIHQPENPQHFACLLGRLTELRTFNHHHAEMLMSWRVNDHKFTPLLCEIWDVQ
Sequence of Nuclear receptor subfamily 4 group A member 2 (Homo sapiens) (P43354 whole entry, looked up, the tested form may be a part): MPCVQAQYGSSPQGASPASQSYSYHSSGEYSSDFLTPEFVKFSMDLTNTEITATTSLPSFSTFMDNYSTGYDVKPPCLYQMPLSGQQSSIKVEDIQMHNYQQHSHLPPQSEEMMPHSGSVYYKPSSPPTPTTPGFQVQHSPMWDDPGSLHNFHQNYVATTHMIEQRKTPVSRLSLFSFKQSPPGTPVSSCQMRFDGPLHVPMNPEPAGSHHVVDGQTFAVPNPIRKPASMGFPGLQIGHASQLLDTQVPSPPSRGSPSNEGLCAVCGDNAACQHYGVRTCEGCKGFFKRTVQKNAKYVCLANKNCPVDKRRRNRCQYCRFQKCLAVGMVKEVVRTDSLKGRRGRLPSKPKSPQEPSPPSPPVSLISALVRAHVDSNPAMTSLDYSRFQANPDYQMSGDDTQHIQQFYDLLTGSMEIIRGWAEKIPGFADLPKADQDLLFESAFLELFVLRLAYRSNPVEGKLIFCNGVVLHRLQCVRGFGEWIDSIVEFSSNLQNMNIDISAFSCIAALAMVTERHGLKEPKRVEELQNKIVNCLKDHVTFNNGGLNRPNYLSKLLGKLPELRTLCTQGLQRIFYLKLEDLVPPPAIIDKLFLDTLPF

In the case of `CC(C)(C)c1cc(CCC(=O)NCCCCCCNC(=O)CCc2cc(C(C)(C)C)c(O)c(C(C)(C)C)c2)cc(C(C)(C)C)c1O`, the compound was classed as inactive in [1], in assay [2], in assay [3], in assay [4], in assay [5] and in assay [6]. Further, the result in assay [7], in [8], in assay [9], in assay [10], in assay [11] and in [12] was inactive. Further, the call in assay [13], in assay [14], in assay [15] and in assay [16] was inactive.

On to `C=CC(=O)OCCC(F)(F)C(F)(F)C(F)(F)C(F)(F)F`, for which the compound was classed as inactive in [1], in assay [2], in assay [6], in assay [17], in assay [7] and in [8]. The call in assay [9], in assay [10], in assay [11], in assay [12], in [14] and in assay [18] was inactive. In addition, the result in assay [16] was inactive. Besides, the AC50 in [13] was 98.8 µM (active); in assay [15] it was 22.2 µM (active) and 26.3 µM (active).

Take `CN(C)C(C)(C)CO`: the compound was classed as inactive in assay [1], in [2], in assay [3], in assay [4], in assay [5] and in assay [6]. Besides, the compound was called inactive in assay [7], in [8], in assay [9], in assay [10], in [11] and in assay [12]. The call in assay [13] and in assay [14] was inactive.

Consider `CCCCCC/C=C/CCCCCCCC(=O)O`, for which the call in [1], in [2], in [6], in [17], in [8] and in assay [9] was inactive. Besides, the compound was classed as inactive in assay [10], in assay [11], in assay [12] and in assay [13]. In [7], the concentration at half-maximal activity (AC50) is 67.1 µM (active).

Turning to `CCCCCCCCCCCC(=O)Cl`, the result in assay [1], in assay [2], in [4], in assay [5], in assay [6] and in assay [17] was inactive. Also, the outcome in assay [8], in [9], in [10], in assay [11] and in [14] was inactive. The AC50 in assay [7] was 67.6 µM (active); in assay [12], 123 µM (active); in assay [13], 74.5 µM (active).

Take `CC(C)CCCC(C)CCO` (stereo not given): the call in assay [1], in assay [2], in assay [4], in [17], in [7] and in assay [8] was inactive. Also, the outcome in assay [9], in [10], in assay [11], in assay [12], in [13] and in [14] was inactive. Further, the compound was classed as inactive in assay [18]. Besides, the AC50 in assay [15] was 36.4 µM (active); in [16] it was 26.7 µM (active).

For the compound `CCCCCCCCCCCCCC[P+](CCCC)(CCCC)CCCC`, the result in [1], in assay [2], in [3], in [4], in assay [6] and in assay [17] was inactive. In addition, the outcome in [8], in assay [9], in assay [11] and in assay [12] was inactive. Moreover, the AC50 was 1.24 µM (active) in [10] and 0.719 µM (active) in [13].

For the compound `CCc1cc(Cc2cc(CC)c(N)c(CC)c2)cc(CC)c1N`, the compound was called inactive in [1], in [2], in [5], in assay [6], in [17] and in assay [7]. Further, the result in assay [8], in assay [9] and in [12] was inactive. In addition, the AC50 in assay [10] was 53.4 µM (active); in [11], 57.3 µM (active); in assay [13], 1.62 µM (active); in assay [18], 27.2 µM (active).

In the case of `CCc1ccc(C)nc1`, the call in assay [1], in assay [2], in assay [3], in [5], in [6] and in [17] was inactive. Moreover, the result in assay [8], in assay [9], in [10], in assay [11], in assay [12] and in assay [13] was inactive. In assay [18], the compound was classed as inactive.

For the compound `CC(=O)C=O`, the outcome in [1], in [2], in assay [3], in assay [6], in [8] and in assay [9] was inactive. In addition, the compound was classed as inactive in assay [10], in assay [11], in [12], in [13], in [14] and in assay [18].

These data come from PubChem BioAssay (EPA / NIEHS).
